# Pf growth 96h – inhibits malaria parasite growth, 96 h. P. falciparum luciferase reporter growth, 96 h. Potency, µM (highest dose often 28.7 µM), for the others: top-dose activity change, negative = inhibition, most hits filed as inhibitors. 6.9% of 320,000 active. AID 504834; note: potency is the fitted concentration of half-maximal effect; % is set by controls: 0 for no effect and ±100 for the full control effect
#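 Plates of compound plus infected erythrocytes (2% hematocrit, 0.05% parasitemia final) incubate 96 hours, 37 C, 5% CO2. Detection reagent added; reduced luminescence from the parasites' luciferase reporter flags inhibition.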
# Pf growth 48h – inhibits P. falciparum growth in the first generation, 48 h; P. falciparum luciferase growth in erythrocytes, 48 h; Potency, µM (series often up to 28.7 µM), inactives show at the top dose activity change, negative = inhibition, most hits filed as inhibitors; 5.9% of 310,000 active; note: potency is the fitted concentration of half-maximal effect; % is set by controls: 0 for no effect and ±100 for the full control effect
#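 Firefly luciferase activity from engineered P. falciparum reports growth; inhibitors lower the luminescent signal. Cultures contained 2% hematocrit erythrocytes at 0.1% final parasitemia.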
# Shiga toxin inh – Shiga toxin inhibition. inhibition, % at 38.7 µM. Vero cells, Shiga toxin protein synthesis inhibition reporter. 9.2% of 290,000 active; in the data active = inhibition mostly above about 28%, no sharp cut-off; inactive = mostly below about 43%; note: 0% is about no effect
# LmPK inhibitor – blocks Leishmania mexicana pyruvate kinase activity | Q27686 | purified LmPK, Kinase-Glo ATP luminescence, 1 h | Potency, µM (titrated, usually from 57.5 µM), for the others: at the highest dose activity change, negative = inhibition, most hits filed as inhibitors | 0.37% of 290,000 active | AID 1721; note: potency is the fitted concentration of half-maximal effect; % is set by controls: 0 for no effect and ±100 for the full control effect
# Target sequence (Q27686 whole entry, looked up): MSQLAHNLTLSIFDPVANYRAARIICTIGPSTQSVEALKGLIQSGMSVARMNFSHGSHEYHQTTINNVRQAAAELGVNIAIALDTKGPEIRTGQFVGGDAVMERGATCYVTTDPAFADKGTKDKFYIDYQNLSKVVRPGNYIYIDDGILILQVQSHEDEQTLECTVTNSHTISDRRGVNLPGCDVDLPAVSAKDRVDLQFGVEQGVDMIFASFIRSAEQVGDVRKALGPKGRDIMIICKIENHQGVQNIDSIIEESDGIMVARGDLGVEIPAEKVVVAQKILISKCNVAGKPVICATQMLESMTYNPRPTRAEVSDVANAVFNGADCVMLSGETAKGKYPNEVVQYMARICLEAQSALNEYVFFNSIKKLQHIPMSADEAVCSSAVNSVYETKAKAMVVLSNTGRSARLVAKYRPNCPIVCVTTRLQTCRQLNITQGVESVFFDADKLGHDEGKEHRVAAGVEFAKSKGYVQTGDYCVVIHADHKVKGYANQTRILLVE
#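 ATP generated from ADP (0.1 mM) and PEP (0.5 mM) by 0.1 nM LmPK over 1 h at room temperature (pH 7.2 imidazole buffer) was detected by coupled luciferase luminescence. Values were normalized to uninhibited and no-enzyme wells.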
# Cycloheximide cs – counter-screen for Shiga toxin inhibitors: cycloheximide protein synthesis inhibition | 12% of 300,000 active | cell reporter, cycloheximide protein synthesis inhibition counterscreen | max response, %; in the data active = max response mostly above about 13%, no sharp cut-off; inactive = mostly below about 14%; note: read at 38.3 µM for the half of the compounds with a filed dose; 0% is about no effect
# An asterisk follows results filed as active; i = inactive; ? = inconclusive; . = not tested or not shown. In the library only some 22% were active in any assay of this set; here they are far more common. Unless noted, calls come from the whole dose curve; as a rule, active = well fitted inhibition curve with a large enough effect; inconclusive = small, poorly fitted or top-dose-only effect, or another doubt; inactive = no such curve, though single readings can be large or run the other way.
SMILES,Pf growth 96h,Pf growth 48h,Shiga toxin inh,LmPK inhibitor,Cycloheximide cs
O=C(NC1CCCCC1)C(c1ccncc1)N(C(=O)c1csnn1)c1cccc(F)c1 (centres undefined),11%,-6%,-5,-3%,-4
Cc1occc1-c1nnc(SCC(=O)N2CCN(c3ccccc3)CC2)n1C,?,-5%,26,10%,2
S=c1[nH]nc(-c2ccc3ccccc3n2)n1Cc1ccccc1,1%,-16%,-10,-8%,-3
Cc1ccc(S(=O)(=O)N(C)CC(=O)N/N=C/c2ccc(C)o2)cc1,2%,-23%,-2,4%,11
COc1ccc(N(C(=O)/C=C/c2ccccc2)C2=CC3CCC(C2)N3C)cc1 (centres undefined),-33%,?,-22,2%,-2
CCOC(=O)[C@@H]1[C@H]2COc3ccc(Br)cc3[C@@H]2N2C(=O)N(c3ccc(C)cc3)C(=O)[C@]12C,13µM*,?,-6,-5%,1
O=S(=O)(c1ccccc1)c1cnn(-c2ccccc2)c1-c1ccc(Cl)cc1,2.9µM*,12µM*,3,6%,-1
COC(=O)N/N=C(\C)c1ccc(C)c([N+](=O)[O-])c1,90%,71%,17*,-8%,19*
CCc1nnc(NC(=O)CN2CCN(S(C)(=O)=O)CC2)s1,-1%,?,-18,7%,-5
Cc1cccc(OC(=O)Cn2c(C(F)(F)F)nc3ccccc32)c1,114%,15%,-8,2%,3
O=C(CNc1cccc([N+](=O)[O-])c1)N/N=C/c1ccc([N+](=O)[O-])o1,-14%,?,-7,-1%,-1
Cn1nc(C(=O)Nc2cccc(S(=O)(=O)N3CCCC3)c2)c2ccccc2c1=O,9.3µM*,8.3µM*,.,.,.
Cc1ccc2c(c1)[C@H]1OCC[C@H]1[C@@H](c1ccncc1)N2,26%,.,-8,4%,-1
Cc1cccc(C(=O)Nc2cccc(C(=O)N/N=C/c3ccc4c(c3)OCO4)c2)c1,1%,23%,79*,-4%,40*
COc1ccc(CCNc2nc(-c3ccc(O)cc3)cs2)cc1OC,10µM*,?,30,3%,7
COc1ccc(CN2C(=NC(=O)CCc3ccccc3)SC3CS(=O)(=O)CC32)cc1 (centres undefined),?,-2%,-2,-7%,-11
CS(=O)(=O)N(CC(=O)N1CCC(C(N)=O)CC1)Cc1ccc(Cl)c(Cl)c1,-14%,82%,-9,7%,-2
c1ccc(OCc2cc(-c3ccccc3)no2)cc1,383%,i,76*,2%,53*
O=C(O)c1cccnc1C(=O)O,6%,36%,.,.,.
COc1cc(/C=N/NC(=O)c2nnn(-c3nonc3N)c2C(C)C)ccc1O,-12%,13%,-2,-13%,-12
Cc1nc(NC(=O)c2ccccc2)sc1-c1csc(Nc2ccc(C(=O)O)cc2)n1,2.9µM*,57%,2,-16%,10*
O=C(N/N=C/c1ccc([N+](=O)[O-])cc1)c1cccc2cc[nH]c12,?,25%,21,2%,16*
O=C1c2cccc3cccc(c23)C(=O)N1CCN1CCN(C(=S)Nc2ccccc2)CC1,15µM*,42%,-11,1%,1
O=C(COc1ccc2ccccc2c1Br)Nc1ncn[nH]1,.,33%,76*,-1%,32*
O=C(Nc1ccccc1O)c1ccc(NS(=O)(=O)c2cccc3cccnc23)cc1,?,2.3µM*,25,3%,-2
SMILES,Pf growth 96h,Pf growth 48h,Shiga toxin inh,LmPK inhibitor,Cycloheximide cs
CCc1ccc(C(=O)NCc2cccs2)s1,.,73%,89*,4%,37*
Cc1ccc(OCc2cc(C(=O)N3CCN(C)C[C@@H]3c3ccccc3)no2)cc1C,?,?,123*,5%,75*
CCc1nnc(NC(=O)CSc2nc3ccc(OC)cc3[nH]2)s1,2%,23%,5,0%,-1
COc1cc(CNC2CCCCCCC2)cc(Br)c1OCC#N,-102%,?,-5,3%,-3
CCn1c(COc2ccc(C)cc2)nnc1SCc1nc2ccccc2[nH]1,?,?,28,1%,1
OC[C@H]1O[C@@H](O[C@@H]2[C@@H](CO)O[C@@](O)(CO)[C@H]2O)[C@H](O)[C@@H](O)[C@H]1O,19%,15%,.,.,.
COc1ccc(CC(=O)N2CCC(c3ccccc3)C2)cc1 (centres undefined),41%,40%,56*,0%,23*
NC(=O)NCCC1=CCCCC1,21%,.,-10,3%,-3
COc1cc(-c2nc3ccccc3s2)ccc1O,.,123%,80*,?,45*
O=C(c1ccc(Cn2cc([N+](=O)[O-])cn2)o1)N1CCCCCC1,5%,-15%,38,-4%,12

# High-throughput results from PubChem BioAssay.
